This passage reports Potency results from PubChem BioAssay (NCATS).

The structures appear in SMILES notation. “And” between values parts separate entries of the source, which are not always exact repeats. Identical values can stand only once. Inconclusive results are not listed. The source made the active and inactive calls. Calls follow the shape of the dose curve; as a rule, active = well fitted curve in the direction sought with a large enough effect; inconclusive = small, poorly fitted or top-dose-only effect, or another doubt; inactive = no such curve, though single readings can be large; an effect the other way counts as inactive or inconclusive.

Assay [1] is described as follows: qHTS of pediatric cancer cell lines to identify multiple opportunities for drug repurposing: Primary screen for TC32 cells (AID 1347089). Also: nearly all actives have a fitted effect of over 60% in size. An outline of the steps: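 In the primary qHTS, MIPE compounds were tested at 11 concentrations (0.78 nM to 46 µM) and NPC compounds at 8 (0.59 nM to 46 µM) on TC32 cells for 48 h. CellTiter-Glo luminescence gave viability.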

Assay [2] can be described thus: qHTS of pediatric cancer cell lines to identify multiple opportunities for drug repurposing: Primary screen for DAOY cells (AID 1347090). Also: nearly all actives have a fitted effect of over 55% in size. In outline: (§1)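 Cell viability, CellTiter-Glo luminescence; 500-1,000 cells/well, 8- or 11-point titration, 48 h compound exposure at 37 degrees C, 5% CO2. Controls: DMSO neutral, bortezomib 2.3 µM final as positive.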
(In general: In qHTS, concentration-response curves come from the screen itself.)

Assay [3] can be described thus: qHTS of pediatric cancer cell lines to identify multiple opportunities for drug repurposing: Primary screen for SJ-GBM2 cells (AID 1347091). An outline of the steps: as §1
Assay [4] is described as follows: qHTS of pediatric cancer cell lines to identify multiple opportunities for drug repurposing: Primary screen for A673 cells (AID 1347092). Also: nearly all actives have a fitted effect of over 45% in size. An outline of the steps: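 48 h compound exposure, A673, 500-1,000 cells/well, 37 degrees C/5% CO2. MIPE: 11-point, 0.78 nM-46 µM; NPC: 8-point, 0.59 nM-46 µM (final). Readout CellTiter-Glo luminescence after 15 min RT.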
Assay [5] can be described thus: qHTS of pediatric cancer cell lines to identify multiple opportunities for drug repurposing: Primary screen for SK-N-MC cells (AID 1347093). In outline: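 Metabolically active cells were quantified by ATP-dependent luminescence (CellTiter-Glo, 15 min at room temperature) following 48 h treatment. Cells had been plated at 500-1,000 per well and settled for 5 h beforehand.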

Assay [6] in a line: qHTS of pediatric cancer cell lines to identify multiple opportunities for drug repurposing: Primary screen for BT-37 cells (AID 1347094). An outline of the steps:
(§2)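 Cells plated at 500-1,000/well in growth medium, compounds added after 5 h. MIPE tested at 11 points (from 0.78 nM), NPC at 8 points (from 0.59 nM). CellTiter-Glo luminescence after 48 h; concentration-response curves from primary screen.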

Assay [7] is described as follows: qHTS of pediatric cancer cell lines to identify multiple opportunities for drug repurposing: Primary screen for NB-EBc1 cells (AID 1347095). An outline of the steps: as §2
A short description of assay [8]: qHTS of pediatric cancer cell lines to identify multiple opportunities for drug repurposing: Primary screen for U-2 OS cells (AID 1347096). Also: nearly all actives have a fitted effect of over 50% in size. In outline:
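Cells (500-1,000/well) rested 5 h, then received compounds for 48 h; metabolically active cells were measured by CellTiter-Glo luminescence. Final concentrations spanned up to 46 µM (MIPE, 11-point) or 0.59 nM-46 µM (NPC, 8-point) in primary screens, 11-point in follow-ups.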

Assay [9] can be described thus: qHTS of pediatric cancer cell lines to identify multiple opportunities for drug repurposing: Primary screen for Saos-2 cells (AID 1347097). Also: nearly all actives have a fitted effect of over 40% in size. An outline of the steps:
as §2
Potency is read from the fitted curve at half-maximal effect.

With `Cc1ccc(C(=O)Nc2cccc(C(F)(F)F)c2)cc1Nc1nc(-c2cccnc2)nc2c1cnn2C`, the Potency entry in assay [1] and in assay [8] was “inactive” each time. Further, the Potency in assay [2] is 14.8 µM (active); in [3], 7.43 µM (active); in [4], 9.35 µM (active); in assay [5], 9.35 µM (active); in assay [6] it was 24.3 µM (active); in [7] it was 8.33 µM (active).

`Cc1[nH]c(C=C2C(=O)Nc3ccc(S(=O)(=O)Cc4c(Cl)cccc4Cl)cc32)c(C)c1C(=O)N1CCC[C@H]1CN1CCCC1`: the Potency entry in assay [1], in [2] and in [7] was “inactive” each time. Further, the Potency in assay [3] is 0.0332 µM (active); in assay [4] it was 23.5 µM (active); in assay [5], 18.7 µM (active); in [6], 27.3 µM (active); in assay [9], 18.7 µM (active).

Turning to `CN[C@@H](C)C(=O)N[C@H]1CN(C(=O)CC(C)C)CC[C@H]2CC[C@@H](C(=O)NC(c3ccccc3)c3ccccc3)N2C1=O`, the Potency result in [1] and in assay [8] was “inactive” throughout. For the same molecule, the Potency was 2.35 µM (active) in assay [2]; 0.935 µM (active) in [3]; 0.0074 µM (active) in assay [4]; 0.372 µM (active) in [5]; 0.153 µM (active) in [6]; 2.96 µM (active) in [7]. The Potency in [9] was 0.296 µM (active).

Turning to `CCOC(=O)O[C@]1(C(=O)OCCl)CC[C@@H]2[C@H]3CCC4=CC(=O)C=C[C@]4(C)[C@@H]3[C@@H](O)C[C@@]21C`, the Potency result in assay [1], in assay [2], in [3], in assay [4], in assay [5] and in [6] was “inactive” each time. The Potency entry in [7], in [8] and in assay [9] was “inactive” throughout.

As to `CO[C@H]1C=CO[C@@]2(C)Oc3c(C)c(O)c4c(O)c(c5c(c4c3C2=O)NC2(CCN(CC(C)C)CC2)N=5)=NC(=O)C(C)=CC=C[C@H](C)[C@H](O)[C@@H](C)[C@@H](O)[C@@H](C)[C@H](OC(C)=O)[C@H]1C`, the Potency result in assay [1], in assay [2], in [3], in assay [4], in assay [5] and in assay [6] was “inactive” throughout. The Potency result in assay [7], in assay [8] and in assay [9] was “inactive” in each case.

`O=C(CCN1CCN(C(=O)OCc2cc(Cl)cc(Cl)c2)CC1)c1ccc2[nH]c(=O)oc2c1`: the Potency result in [1], in assay [2], in assay [3], in assay [4], in [5] and in assay [6] was “inactive” throughout. Further, the Potency result in [7] and in [8] was “inactive” each time.

As for `CS(=O)c1ccc(-c2nc(-c3ccc(F)cc3)c(-c3ccncc3)[nH]2)cc1` (stereo not drawn), the Potency result in assay [1], in assay [2] and in [8] was “inactive” in each case. The Potency in [3] is 42.9 µM (active); in assay [4], 34 µM (active); in [5] it was 8.55 µM (active); in assay [6], 17.7 µM (active); in assay [9] it was 10.8 µM (active).

`O=C(O)c1ccccc1C(=O)Nc1ccc(-c2ccccc2)cc1`: the Potency entry in [1], in assay [2], in assay [3], in assay [4], in assay [5] and in assay [6] was “inactive” throughout. The Potency result in assay [7], in assay [8] and in [9] was “inactive” each time.

Take `COc1ccc(-c2nc(N3CCOCC3)c3sc(CN(C)c4ncc(C(=O)NO)cn4)cc3n2)cn1`: the Potency in [1] was 41.5 nM (active); in assay [2] it was 0.0118 µM (active); in assay [3], 0.0066 µM (active); in assay [4], 0.0935 µM (active); in assay [5] it was 0.001 µM (active); in assay [6] it was 0.0069 µM (active). Further, the Potency was 0.001 µM (active) in assay [7], 0.0118 µM (active) in assay [8] and 0.0066 µM (active) in assay [9].

Regarding `CC(C)C[C@H](CC(=O)O)C(=O)N[C@@H](Cc1c[nH]c2ccccc12)C(=O)N[C@@H](C)c1ccccc1`, the Potency result in [1], in assay [2] and in assay [8] was “inactive” throughout. Also, the Potency in assay [3] is 3.72 µM (active); in assay [4], 1.87 µM (active); in assay [5] it was 1.66 µM (active); in [6], 3.06 µM (active); in assay [7] it was 1.05 µM (active).

As to `O=C(O)c1cc(-c2ccccc2)nc2ccccc12`, the Potency entry in [1], in [2], in [3], in [4], in assay [6] and in assay [7] was “inactive” throughout. For the same molecule, the Potency result in assay [8] and in assay [9] was “inactive” each time. The Potency in [5] was 49.1 µM (active).

With `COc1ncc(-c2ccc3nccc(-c4ccnnc4)c3c2)cc1NS(=O)(=O)c1ccc(F)cc1F`, the Potency was 2.6 nM (active) in [1]; 4.69 µM (active) in assay [2]; 0.001 µM (active) in [3]; 0.0743 µM (active) in assay [4]; 0.001 µM (active) in [5]; 0.0611 µM (active) in assay [6]. Moreover, the Potency in [7] is 0.001 µM (active); in assay [8], 7.43 µM (active).

`O=C(O)c1cc(O)c2c(c1)C(=O)c1cccc(O)c1C2=O`: the Potency result in assay [1], in assay [2], in assay [3], in [4], in assay [6] and in assay [8] was “inactive” throughout. Besides, the Potency is 19.1 µM (active) in [5] and 38.2 µM (active) in [7].

As to `CN1C[C@H]2c3ccccc3Oc3ccc(Cl)cc3[C@@H]2C1`, the Potency entry in [1], in assay [2], in [3], in assay [4], in assay [5] and in assay [6] was “inactive” each time. Besides, the Potency entry in assay [7], in assay [8] and in assay [9] was “inactive” in each case.

Turning to `COc1ccc(-c2coc3cc(O)ccc3c2=O)cc1`, the Potency entry in assay [1], in assay [2], in assay [3], in assay [4], in assay [5] and in assay [6] was “inactive” each time. In addition, the Potency entry in [7], in assay [8] and in [9] was “inactive” in each case.

Turning to `CC[C@]1(O)C[C@@H]2CN(CCc3c([nH]c4ccccc34)[C@@](C(=O)OC)(c3cc4c(cc3OC)N(C)[C@H]3[C@@](O)(C(=O)OC)[C@H](OC(C)=O)[C@]5(CC)C=CCN6CC[C@]43[C@@H]65)C2)C1`, the Potency in assay [1] was 118 nM (active) and 592 nM (active); in assay [2], 26.6 nM (active) and 133 nM (active); in [3], 0.075 µM (active); in assay [4] it was 21.1 nM (active) and 133 nM (active); in [5], 33.5 nM (active) and 106 nM (active); in assay [6], 43.7 nM (active) and 174 nM (active). The Potency was 0.188 µM (active) in assay [7]; 42.2 nM (active) and 168 nM (active) in assay [9].

Take `Cc1ccccc1C(C(=O)NC1CCCCC1)N(C(=O)Cn1ccnc1C)c1cccc(F)c1` (stereo not drawn): the Potency result in assay [1], in assay [2], in assay [3], in [4], in [6] and in assay [8] was “inactive” each time. Also, the Potency in assay [5] was 23.5 µM (active).
